Screening data from PubChem BioAssay.
C diff HTS = inhibitors of Clostridium difficile growth. Clostridium difficile clinical isolate growth, OD600, 24 h; hits give low values. growth activity, negative = inhibition, % at 16 µg/mL (by protocol). actives 0.25% (n = 86,000);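 active = mean growth activity at or below -80% and every replicate also at or below -80%; inconclusive = mean at or below -80% but some replicate above -80%; inactive = mean growth activity above -80%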
T cruzi growth-1 = blocks T. cruzi growth in NIH3T3 culture | T. cruzi beta-gal in NIH3T3, GalScreen luminescence, 90 h | inhibition, % at 8.34 µM | actives 5.9% (n = 77,000) | AID 624255;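 active = mean inhibition above about 93%, with at least 55% of replicates each passing it, limit read from the data, passing the limit was not always enough; inconclusive = only one of those two conditions holds; inactive = neither condition holds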
Pf Dd2 growth = P. falciparum Dd2 growth inhibition; SYBR Green, 72 h; hits give low values; AID 1159554; activity change, % at 10 µM; actives 2.3% (n = 94,000); in the data active = activity change below about -80%; inconclusive = no clear call, values can overlap the other calls
T cruzi growth-2 = inhibitors of T. cruzi proliferation. shares compounds with T cruzi growth-1. T. cruzi beta-gal in NIH3T3, GalScreen luminescence, 90 h. inhibition, % at 8.35 µM. actives 72% (n = 5,600). AID 651739;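 active = mean replicate inhibition above about 95% and at least 55% of replicates individually reaching it, limit read from the data; inconclusive = only one of the two criteria is met; inactive = neither criterion is met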
T cruzi growth-3 = blocks T. cruzi growth in NIH3T3 host cells; shares compounds with T cruzi growth-1; T. cruzi beta-gal in NIH3T3, GalScreen luminescence, 90 h; inhibition, % at 2.09 µM; actives 21% (n = 5,600);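 active = mean inhibition above about 95%, with at least 55% of replicates also reaching it, limit read from the data; inconclusive = meets just one of the two conditions; inactive = meets neither condition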
NIH3T3 tox = cytotoxicity in mouse NIH/3T3 fibroblasts. AID 651742. shares compounds with T cruzi growth-1. actives 14% (n = 5,600). NIH/3T3 viability, CellTiter-Glo ATP luminescence, 90 h. cytotoxicity (signal decrease), % at 8.35 µM;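 active = mean signal decrease across replicates above about 35% based on untreated-well scatter, with enough replicates individually passing, limit read from the data; inconclusive = no rule stated though some were filed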
NIH3T3 tox 2 = cytotoxicity in mouse NIH/3T3 fibroblasts; AID 651744; actives 56% (n = 5,600); shares compounds with T cruzi growth-1; inhibition, % at 24.9 µM; NIH/3T3 viability, CellTiter-Glo ATP luminescence, 90 h;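 active = mean loss of cell viability signal at or above a set limit, and enough replicates individually reaching it; inconclusive = meets only the mean limit or only the replicate share; inactive = meets neither condition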
A number is an active result; i = inactive; ? = inconclusive; nt = no result given. An excerpt weighted towards active compounds, which were near 6.7% of everything screened.

SMILES	C diff HTS	T cruzi growth-1	Pf Dd2 growth	T cruzi growth-2	T cruzi growth-3	NIH3T3 tox	NIH3T3 tox 2
CCCNC(=O)N1[C@H](CO)[C@@H](c2ccccc2)[C@@H]1CNC(=O)c1ccccc1	i	i	i	nt	nt	nt	nt
CC(C)NC(=O)N(C)C[C@@H]1Oc2cc(C#CCN(C)C)ccc2S(=O)(=O)N([C@@H](C)CO)C[C@H]1C	i	i	i	nt	nt	nt	nt
C[C@@H]1CN([C@@H](C)CO)C(=O)c2cc(NS(=O)(=O)c3ccc(Cl)cc3)ccc2O[C@@H](C)CCCCO[C@H]1CN(C)Cc1ccc(C(F)(F)F)cc1	i	?	i	i	113	104	106
COc1ccccc1-c1ccc([C@H]2[C@H](C#N)N(C(=O)C3CC3)[C@H]2CO)cc1	i	105.2	i	i	i	i	?
C[C@H]1CCCCO[C@H](CN(C)S(=O)(=O)c2cccs2)[C@@H](C)CN([C@@H](C)CO)C(=O)c2cc(NS(=O)(=O)c3ccccc3)ccc2O1	i	105	i	106	i	i	i
CCCN(C)C[C@@H]1Oc2cc(C#CCC3CCCC3)ccc2S(=O)(=O)N([C@H](C)CO)C[C@H]1C	nt	nt	i	nt	nt	nt	nt
C[C@@H]1CN([C@@H](C)CO)C(=O)c2c(c3ccccc3n2C)-c2ccccc2CO[C@@H]1CN(C)C(=O)Nc1ccccc1	nt	i	i	nt	nt	nt	nt
COc1cccc(C#Cc2ccc3c(c2)O[C@H](CN(C)C)[C@H](C)CN([C@@H](C)CO)S3(=O)=O)c1	i	i	i	nt	nt	nt	nt
C[C@H]1CN([C@@H](C)CO)S(=O)(=O)c2ccc(-c3ccccc3F)cc2O[C@@H]1CN(C)Cc1ccncc1	i	116	i	101	100	40	104
COc1ccc(CN(C)C[C@@H]2Oc3c(NC(=O)Nc4ccccc4)cccc3C(=O)N([C@@H](C)CO)C[C@@H]2C)cc1	i	i	i	nt	nt	nt	nt
COc1ccc(NC(=O)N2CCCCN3[C@H](CO)[C@H](c4ccc(-c5ccccc5F)cc4)[C@H]3C2)cc1	i	i	i	nt	nt	nt	nt
O=C(c1ccccc1)N1CC[C@@H]2[C@H](CO)Nc3ccc(-c4ccccc4F)cc3[C@@H]21	i	103	i	108	i	i	26
C/C=C/c1ccc2c(c1)O[C@@H](CN(C)Cc1cccnc1)[C@H](C)CN([C@H](C)CO)S2(=O)=O	i	107	i	i	i	52	65
COc1ccc(S(=O)(=O)N(C)C[C@@H]2OCc3ccccc3-c3c(n(C)c4ccccc34)C(=O)N([C@@H](C)CO)C[C@@H]2C)cc1	nt	?	-87	100	i	i	24
CO[C@@H]1CN(C)C(=O)c2ccc(NS(=O)(=O)c3ccc(C)cc3)cc2OC[C@H](C)N(C(=O)NC(C)C)C[C@H]1C	nt	i	nt	nt	nt	nt	nt
CN1C[C@H]2[C@@H](c3ccccc31)[C@H](CO)N2Cc1ccccc1	i	i	i	nt	nt	nt	nt
CN1C(=O)c2cc(NC(=O)c3cnccn3)ccc2OC[C@@H]2O[C@H](CC(=O)N[C@H]3CCN(Cc4ccccc4)C3)CC[C@@H]21	i	109	i	95	?	i	i
CCC(=O)Nc1ccc2c(c1)C(=O)N(C)C[C@@H](OC)[C@H](C)CN(C(=O)c1ccncc1)[C@@H](C)CO2	nt	i	i	nt	nt	nt	nt
C[C@@H]1CN([C@@H](C)CO)C(=O)c2c(c3ccccc3n2C)-c2ccccc2CO[C@H]1CN(C)S(=O)(=O)c1ccsc1	i	?	i	108	i	i	47
O=C(C[C@@H]1CC[C@@H]2[C@H](COC[C@@H](O)CN2C(=O)Nc2cc(Cl)cc(Cl)c2)O1)N1CCCCC1	nt	i	i	nt	nt	nt	nt
C[C@@H]1CCCCO[C@H](CN(C)Cc2ccc(C(F)(F)F)cc2)[C@@H](C)CN([C@@H](C)CO)C(=O)c2cc(NS(=O)(=O)c3cccs3)ccc2O1	i	111.9	i	i	111.6	i	106.0
CCNC(=O)C[C@H]1CC[C@H]2[C@H](COc3ccc(NC(=O)Cc4cccs4)cc3C(=O)N2C)O1	i	i	i	nt	nt	nt	nt
C[C@H](CO)N1C[C@H](C)[C@H](CN(C)Cc2ccc(C(=O)Nc3ccccc3N)cc2)Oc2ccc(NS(=O)(=O)c3ccc(Cl)cc3)cc2C1=O	i	i	i	nt	nt	nt	nt
CCNC(=O)C[C@H]1CC[C@@H]2[C@@H](COc3ccc(NC(=O)Nc4ccccc4OC)cc3C(=O)N2C)O1	i	i	i	nt	nt	nt	nt
CC(C)NC(=O)N(C)C[C@H]1Oc2ccc(NC(=O)CCN3CCOCC3)cc2CC(=O)N([C@H](C)CO)C[C@@H]1C	i	nt	i	nt	nt	nt	nt
